{"source": "PubChem BioAssay (NCATS)", "note": "Records with an inconclusive call do not appear. Unmarked numbers belong to inactive results. Activity calls are given as the source filed them. Calls follow the shape of the dose curve; as a rule, active = well fitted inhibition curve with a large enough effect; inconclusive = small, poorly fitted or top-dose-only effect; inactive = flat fitted curve, though single readings scatter. Potency is read from the fitted curve at half-maximal effect.", "data": [{"tested_on": "3D7", "assay": "qHTS profiling for inhibitors of Plasmodium falciparum proliferation (AID 504749); also: nearly all actives have a fitted effect of over 60% in size;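 as to activity, negative = inhibition: 0% = DMSO vehicle and full inhibition = artemisinin control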", "details": "P. falciparum in erythrocytes, SYBR Green DNA, 72 h; series mostly up to 28.7 µM; activity, negative = inhibition: at the top concentration", "summary_of_the_method": "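Three-day growth assay of blood-stage parasites in erythrocytes (0.3% parasitemia, 2.5% hematocrit) at 37 C, 5% CO2, quantified by SYBR Green DNA staining after overnight detergent lysis.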", "values": [{"compound": "S=P(N1CC1)(N1CC1)N1CC1", "activity, negative = inhibition": "-1.05%"}, {"compound": "COc1cc([C@@H]2c3cc4c(cc3[C@H](O)[C@H]3COC(=O)[C@H]23)OCO4)cc(OC)c1OC", "Potency": "2240 nM (active)"}, {"compound": "COc1ccc(-c2ccc3cc(C(=O)O)ccc3c2)cc1C12CC3CC(CC(C3)C1)C2", "activity, negative = inhibition": "-11.9%"}, {"compound": "COC(=O)Nc1nc2ccc(C(=O)c3ccccc3)cc2[nH]1", "activity, negative = inhibition": "-12.3% [at 12.8 µM]"}, {"compound": "COc1ccc2cc3[n+](cc2c1OC)CCc1cc2c(cc1-3)OCO2", "Potency": "2000 nM (active)"}, {"compound": "CNNCc1ccc(C(=O)NC(C)C)cc1", "activity, negative = inhibition": "-26.6%"}, {"compound": "N=C(N)c1ccc(OCCCCCOc2ccc(C(=N)N)cc2)cc1", "Potency": "1580 nM (active)"}, {"compound": "CCc1cc(C(N)=S)ccn1", "activity, negative = inhibition": "-1.46%"}, {"compound": "COc1cc2c(Nc3ccc(Br)cc3F)ncnc2cc1OCC1CCN(C)CC1", "Potency": "2510 nM (active)"}, {"compound": "COC(=O)Nc1nc2ccc(Sc3ccccc3)cc2[nH]1", "activity, negative = inhibition": "1.66% [at 12.8 µM]"}, {"compound": "C1CCC(C(CC2CCCCN2)C2CCCCC2)CC1", "note": "(configuration not stated)", "Potency": "7940 nM (active)"}, {"compound": "CC(C)Cn1cnc2c(N)nc3ccccc3c21", "activity, negative = inhibition": "-12.1%"}, {"compound": "CCCc1nc(C)c2c(=O)[nH]c(-c3cc(S(=O)(=O)N4CCN(CC)CC4)ccc3OCC)nn12", "activity, negative = inhibition": "-22.2%"}, {"compound": "CC(C)(Sc1cc(C(C)(C)C)c(O)c(C(C)(C)C)c1)Sc1cc(C(C)(C)C)c(O)c(C(C)(C)C)c1", "Potency": "3550 nM (active)"}, {"compound": "COc1cc(NCc2ccc3nc(N)nc(N)c3c2C)cc(OC)c1OC", "Potency": "6.3 nM (active)"}, {"compound": "CCCCOc1ccc(CC(=O)NO)cc1", "Potency": "562 nM (active)"}, {"compound": "Cc1nnc(NS(=O)(=O)c2ccc(N)cc2)s1", "activity, negative = inhibition": "0.57%"}, {"compound": "Nc1nc(N)c2nc(CNc3ccc(C(=O)NC(CCC(=O)O)C(=O)O)cc3)cnc2n1", "note": "(configuration not stated)", "activity, negative = inhibition": "5.98%"}, {"compound": "CCOC(=O)[C@H](CCc1ccccc1)N[C@H]1CS[C@H](c2cccs2)CN(CC(=O)O)C1=O", "activity, negative = inhibition": "-7.15%"}, {"compound": "CCCCCCNC(=O)n1cc(F)c(=O)[nH]c1=O", "Potency": "4470 nM (active)"}, {"compound": "CCc1c2c(nc3ccc(OC(=O)N4CCC(N5CCCCC5)CC4)cc13)-c1cc3c(c(=O)n1C2)COC(=O)[C@]3(O)CC", "activity, negative = inhibition": "1.77%"}, {"compound": "CC(C)NCC(O)c1ccc(NS(C)(=O)=O)cc1", "note": "(configuration not stated)", "Potency": "inactive"}, {"compound": "CC(C)OC(=O)C(C(=O)OC(C)C)=C1SC=CS1", "activity, negative = inhibition": "2.17%"}, {"compound": "CC[C@H](C)C(=O)O[C@H]1C[C@@H](C)C=C2C=C[C@H](C)[C@H](CC[C@@H]3C[C@@H](O)CC(=O)O3)[C@H]21", "activity, negative = inhibition": "-19.4%"}, {"compound": "O=c1cc(O)c(Cl)c[nH]1", "activity, negative = inhibition": "5.26%"}, {"compound": "COc1ccc(C(=O)CC(=O)c2ccc(C(C)(C)C)cc2)cc1", "activity, negative = inhibition": "-15.3%"}, {"compound": "CNC1CCCN(c2c(F)cc3c(=O)c(C(=O)O)cn(C4CC4)c3c2OC)C1", "note": "(configuration not stated)", "activity, negative = inhibition": "-12.7%"}]}]}
